± gives the standard deviation of the averaged measurements. Of roughly 6,500 targets only a part is listed; those with the largest changes were picked by preference.
These targets were tested with Nc1ncnc2c1ncn2[C@@H]1O[C@H](COP(=O)(O)OP(=O)(O)OP(=O)(O)O)[C@@H](O)[C@H]1O [adenosine triphosphate] (assay: NP40-soluble protein abundance relative to vehicle (solubility fold change) (ratio); higher = more soluble protein in presence of ATP). Settings: concentration: 10mM.
How it was run: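 Eight concentrations, 0.1 to 10 mM, were tested on Jurkat crude lysate for 10 min at room temperature and then 3 min at 37 °C, in three independent experiments. The lysate was solubilised with 0.8% NP40 and benzonase, ultracentrifuged, and the supernatant TMT-labelled for LC-MS/MS. Each value is the fold change against the detergent-processed vehicle in its own replicate, from vsn-normalised intensities.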

UniProt O00764, sequence (O00764 whole entry): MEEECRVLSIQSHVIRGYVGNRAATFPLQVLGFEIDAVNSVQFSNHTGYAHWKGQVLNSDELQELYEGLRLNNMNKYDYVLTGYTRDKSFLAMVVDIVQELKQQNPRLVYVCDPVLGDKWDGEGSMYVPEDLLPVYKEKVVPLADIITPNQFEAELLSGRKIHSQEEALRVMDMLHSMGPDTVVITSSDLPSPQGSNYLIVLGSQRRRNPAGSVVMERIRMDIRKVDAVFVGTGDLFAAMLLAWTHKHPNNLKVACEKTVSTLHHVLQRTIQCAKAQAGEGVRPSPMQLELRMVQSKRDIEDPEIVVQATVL
UniProt P04632, sequence (P04632 whole entry, one chain of several): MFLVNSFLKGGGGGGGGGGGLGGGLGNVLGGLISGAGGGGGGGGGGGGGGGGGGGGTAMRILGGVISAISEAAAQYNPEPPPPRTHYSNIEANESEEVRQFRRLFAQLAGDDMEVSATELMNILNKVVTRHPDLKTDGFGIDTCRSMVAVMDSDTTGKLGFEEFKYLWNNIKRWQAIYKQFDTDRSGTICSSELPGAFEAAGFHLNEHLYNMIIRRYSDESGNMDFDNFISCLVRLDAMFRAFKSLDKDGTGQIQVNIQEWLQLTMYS
UniProt Q9BZG8, sequence (Q9BZG8 whole entry, one chain of several): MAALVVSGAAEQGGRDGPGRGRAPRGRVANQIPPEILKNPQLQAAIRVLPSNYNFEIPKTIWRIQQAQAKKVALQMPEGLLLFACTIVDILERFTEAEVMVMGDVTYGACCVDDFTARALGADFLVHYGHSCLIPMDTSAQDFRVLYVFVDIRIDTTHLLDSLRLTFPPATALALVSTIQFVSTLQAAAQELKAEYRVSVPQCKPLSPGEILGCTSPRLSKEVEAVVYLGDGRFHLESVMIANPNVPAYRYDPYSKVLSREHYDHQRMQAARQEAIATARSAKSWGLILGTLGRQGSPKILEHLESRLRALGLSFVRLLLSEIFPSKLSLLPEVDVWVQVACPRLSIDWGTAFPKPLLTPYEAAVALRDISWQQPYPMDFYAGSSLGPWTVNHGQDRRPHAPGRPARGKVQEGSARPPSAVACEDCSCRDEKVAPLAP
UniProt O75081, sequence (O75081 whole entry): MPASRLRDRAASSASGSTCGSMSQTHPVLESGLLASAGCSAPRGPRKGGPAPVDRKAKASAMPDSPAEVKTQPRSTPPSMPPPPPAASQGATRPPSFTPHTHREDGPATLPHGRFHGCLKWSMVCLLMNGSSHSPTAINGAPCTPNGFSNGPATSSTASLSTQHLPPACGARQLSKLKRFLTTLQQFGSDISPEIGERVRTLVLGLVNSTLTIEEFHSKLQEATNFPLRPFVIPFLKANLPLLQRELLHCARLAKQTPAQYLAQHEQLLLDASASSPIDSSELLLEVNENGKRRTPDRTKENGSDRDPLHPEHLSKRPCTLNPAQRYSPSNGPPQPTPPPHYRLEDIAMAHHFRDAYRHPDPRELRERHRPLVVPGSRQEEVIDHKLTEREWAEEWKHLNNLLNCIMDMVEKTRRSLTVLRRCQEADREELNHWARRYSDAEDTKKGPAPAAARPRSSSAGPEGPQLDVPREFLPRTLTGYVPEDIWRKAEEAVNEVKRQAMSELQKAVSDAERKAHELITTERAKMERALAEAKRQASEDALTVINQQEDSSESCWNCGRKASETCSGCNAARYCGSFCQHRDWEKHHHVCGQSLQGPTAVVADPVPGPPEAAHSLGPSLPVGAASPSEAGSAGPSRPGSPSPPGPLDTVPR
UniProt P49821, sequence (P49821 whole entry, one chain of several): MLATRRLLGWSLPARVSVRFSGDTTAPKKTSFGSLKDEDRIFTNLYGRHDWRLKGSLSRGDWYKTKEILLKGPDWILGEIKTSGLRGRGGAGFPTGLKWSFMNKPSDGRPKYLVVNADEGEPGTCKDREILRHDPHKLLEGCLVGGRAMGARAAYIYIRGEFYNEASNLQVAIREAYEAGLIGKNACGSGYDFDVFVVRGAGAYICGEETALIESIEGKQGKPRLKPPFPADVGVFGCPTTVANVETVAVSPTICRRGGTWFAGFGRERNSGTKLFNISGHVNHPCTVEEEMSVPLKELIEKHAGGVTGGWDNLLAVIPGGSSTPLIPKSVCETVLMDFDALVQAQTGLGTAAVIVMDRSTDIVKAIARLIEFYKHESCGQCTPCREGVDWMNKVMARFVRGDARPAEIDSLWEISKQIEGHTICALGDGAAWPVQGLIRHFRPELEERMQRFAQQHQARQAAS
UniProt Q96EV2, sequence (Q96EV2 whole entry, one chain of several): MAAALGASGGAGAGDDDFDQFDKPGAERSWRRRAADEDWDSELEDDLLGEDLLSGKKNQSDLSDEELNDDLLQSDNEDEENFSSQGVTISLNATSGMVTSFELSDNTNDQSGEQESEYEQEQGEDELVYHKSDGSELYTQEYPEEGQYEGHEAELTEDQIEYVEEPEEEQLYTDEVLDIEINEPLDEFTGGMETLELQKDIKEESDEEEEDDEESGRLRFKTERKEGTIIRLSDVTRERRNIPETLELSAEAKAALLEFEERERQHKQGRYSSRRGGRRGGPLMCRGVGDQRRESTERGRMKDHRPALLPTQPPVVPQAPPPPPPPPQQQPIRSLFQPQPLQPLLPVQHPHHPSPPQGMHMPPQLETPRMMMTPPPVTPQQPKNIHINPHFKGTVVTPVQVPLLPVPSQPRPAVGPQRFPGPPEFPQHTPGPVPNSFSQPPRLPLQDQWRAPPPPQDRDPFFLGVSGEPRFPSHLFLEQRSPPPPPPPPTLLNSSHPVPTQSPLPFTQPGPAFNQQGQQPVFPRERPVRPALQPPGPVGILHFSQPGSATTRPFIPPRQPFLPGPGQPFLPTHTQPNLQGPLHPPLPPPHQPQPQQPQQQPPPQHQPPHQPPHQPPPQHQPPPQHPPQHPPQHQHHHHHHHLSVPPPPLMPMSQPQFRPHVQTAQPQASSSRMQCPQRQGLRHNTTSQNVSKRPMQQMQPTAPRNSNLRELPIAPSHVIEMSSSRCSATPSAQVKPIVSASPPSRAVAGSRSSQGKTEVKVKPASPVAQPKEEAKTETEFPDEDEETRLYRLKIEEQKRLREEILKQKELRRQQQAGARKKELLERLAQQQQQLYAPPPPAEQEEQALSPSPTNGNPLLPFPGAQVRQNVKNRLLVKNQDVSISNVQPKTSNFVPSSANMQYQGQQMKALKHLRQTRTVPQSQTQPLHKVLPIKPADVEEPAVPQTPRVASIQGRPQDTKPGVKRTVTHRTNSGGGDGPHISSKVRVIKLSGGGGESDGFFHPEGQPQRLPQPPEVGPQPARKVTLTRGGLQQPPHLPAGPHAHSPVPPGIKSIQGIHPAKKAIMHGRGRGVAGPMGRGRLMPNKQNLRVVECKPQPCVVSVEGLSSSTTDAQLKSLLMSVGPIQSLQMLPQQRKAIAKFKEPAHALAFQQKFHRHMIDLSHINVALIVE
UniProt Q6VN20, sequence (Q6VN20 whole entry, one chain of several): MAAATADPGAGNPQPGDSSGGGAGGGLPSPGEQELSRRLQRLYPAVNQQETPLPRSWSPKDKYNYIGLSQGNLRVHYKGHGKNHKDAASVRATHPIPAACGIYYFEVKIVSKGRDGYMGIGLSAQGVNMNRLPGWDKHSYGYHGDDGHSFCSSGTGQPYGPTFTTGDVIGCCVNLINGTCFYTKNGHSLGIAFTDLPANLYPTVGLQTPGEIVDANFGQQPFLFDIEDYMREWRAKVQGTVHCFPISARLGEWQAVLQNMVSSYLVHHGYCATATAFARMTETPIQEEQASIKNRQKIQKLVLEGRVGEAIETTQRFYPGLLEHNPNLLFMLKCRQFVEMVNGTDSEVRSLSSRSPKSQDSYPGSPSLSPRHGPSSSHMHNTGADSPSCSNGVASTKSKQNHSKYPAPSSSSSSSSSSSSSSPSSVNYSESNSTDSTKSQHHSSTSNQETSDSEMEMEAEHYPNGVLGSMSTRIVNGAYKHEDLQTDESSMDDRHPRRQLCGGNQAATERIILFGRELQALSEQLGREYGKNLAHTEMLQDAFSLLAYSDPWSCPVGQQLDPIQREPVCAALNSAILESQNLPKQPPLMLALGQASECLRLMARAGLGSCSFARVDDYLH
UniProt O43772, sequence (O43772 whole entry): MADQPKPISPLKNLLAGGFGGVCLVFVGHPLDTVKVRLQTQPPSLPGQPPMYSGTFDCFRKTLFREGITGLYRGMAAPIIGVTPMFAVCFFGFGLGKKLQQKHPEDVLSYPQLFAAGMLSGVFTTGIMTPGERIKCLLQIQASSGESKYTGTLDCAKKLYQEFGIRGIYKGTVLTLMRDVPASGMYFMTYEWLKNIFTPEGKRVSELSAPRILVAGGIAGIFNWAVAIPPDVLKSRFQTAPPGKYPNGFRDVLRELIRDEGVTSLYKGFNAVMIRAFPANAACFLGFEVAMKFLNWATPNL
UniProt Q8IVV7, sequence (Q8IVV7 whole entry, one chain of several): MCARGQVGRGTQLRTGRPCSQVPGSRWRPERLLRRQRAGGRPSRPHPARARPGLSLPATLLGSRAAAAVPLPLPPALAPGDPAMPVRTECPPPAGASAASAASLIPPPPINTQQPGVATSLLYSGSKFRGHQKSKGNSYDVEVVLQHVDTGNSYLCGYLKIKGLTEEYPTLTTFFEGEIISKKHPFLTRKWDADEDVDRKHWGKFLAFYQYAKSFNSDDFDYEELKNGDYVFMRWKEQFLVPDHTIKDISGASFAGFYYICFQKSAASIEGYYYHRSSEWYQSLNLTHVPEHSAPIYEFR
UniProt Q07955, sequence (Q07955 whole entry, one chain of several): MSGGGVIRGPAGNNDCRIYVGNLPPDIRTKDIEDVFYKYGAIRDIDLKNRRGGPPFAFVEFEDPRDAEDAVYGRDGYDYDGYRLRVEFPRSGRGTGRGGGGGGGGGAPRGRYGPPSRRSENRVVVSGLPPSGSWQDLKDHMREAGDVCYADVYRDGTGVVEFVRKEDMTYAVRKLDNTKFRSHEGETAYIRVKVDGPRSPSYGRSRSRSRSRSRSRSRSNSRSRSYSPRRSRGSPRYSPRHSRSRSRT
UniProt Q96F10, sequence (Q96F10 whole entry, one chain of several): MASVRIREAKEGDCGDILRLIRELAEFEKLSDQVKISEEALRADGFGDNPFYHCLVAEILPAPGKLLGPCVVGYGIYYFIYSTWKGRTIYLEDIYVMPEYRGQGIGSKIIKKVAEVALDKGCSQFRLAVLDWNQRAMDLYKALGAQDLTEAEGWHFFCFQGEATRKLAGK

Target	NP40-soluble protein abundance
E7EQI7|Q12768 (UniProt Q12768)	1.02 ± 0.05
XYLB (UniProt O75191)	0.967 ± 0.053
H7C0H2|Q96EV2|H0Y3K4 (UniProt Q96EV2)	0.951 ± 0.059
H3BPD5|P78549|P78549-2|P78549-3 (UniProt P78549)	1.89 ± 0.12
J3KTL2|Q07955 (UniProt Q07955)	1.98 ± 0.093
G3XAG1|Q96ME7|Q96ME7-3 (UniProt Q96ME7)	2.06 ± 0.081
E9PJN1|O75676|O75676-2 (UniProt O75676)	1.38 ± 0.13
H0YM92|J3KMZ9|P01130|P01130-5|H0YMD1|P01130-4 (UniProt P01130)	0.987 ± 0.016
J3KPF0 (UniProt Q9Y4D8)	1 ± 0.044
DYNC1LI2 (UniProt O43237)	0.932 ± 0.032
F8WCD0|Q8NC42 (UniProt Q8NC42)	1 ± 0.076
MAN2B1 (UniProt O00754)	0.93 ± 0.018
A0A0A0MTB8|Q8NI36 (UniProt Q8NI36)	2.17 ± 0.17
A0A0C4DGQ5|P04632 (UniProt P04632)	0.875 ± 0.06
B7ZBA0|Q8NI27 (UniProt Q8NI27)	2.4 ± 0.21
UniProt A7KAX9|A7KAX9-2	0.941 ± 0.018
H0YLE6|Q9NWH9|H0YNF3 (UniProt Q9NWH9)	1.13 ± 0.033
A0A0D9SEU5|Q6VN20|Q6VN20-3|R4GMX8 (UniProt Q6VN20)	0.951 ± 0.036

Target	NP40-soluble protein abundance
I3L0W4|Q96F10 (UniProt Q96F10)	0.944 ± 0.035
UniProt E9PSI1	0.96 ± 0.04
K7ELH7|K7ENE2|Q8IVV7 (UniProt Q8IVV7)	0.92918 ± 9.2e-06
G3V0I5|P49821|P49821-2 (UniProt P49821)	0.953 ± 0.046
E9PJI1|Q92993-3|Q92993-4|Q92993|Q92993-2 (UniProt Q92993)	1.13 ± 0.1
G3XAC1|Q9BXS9|Q9BXS9-3|Q9BXS9-7|A0A0C4DFT5|Q9BXS9-4|Q9BXS9-5 (UniProt Q9BXS9)	0.863 ± 0.071
ZNHIT1 (UniProt O43257)	1.19 ± 0.073
UniProt O75081|O75081-2|O75081-4	0.97 ± 0.089
I3L1H5|Q9BZG8 (UniProt Q9BZG8)	0.917 ± 0.13
E9PHG5|Q6UW02 (UniProt Q6UW02)	0.993 ± 0.086
B4DT96|C9JYA1|O15504|O15504-2 (UniProt O15504)	1.77 ± 0.49
UniProt O15169|O15169-2	1.15 ± 0.21
F8W060|Q9BZF1 (UniProt Q9BZF1)	0.959 ± 0.045
PDXK (UniProt O00764)	0.981 ± 0.051
B0QY89|Q9Y262 (UniProt Q9Y262)	1.7 ± 0.12
J3KTE4|J3QR09|P84098 (UniProt P84098)	1.05 ± 0.094
TMEM120B (UniProt A0PK00)	1.13 ± 0.14
SLC25A20 (UniProt O43772)	0.974 ± 0.0095

Source: the supplement of paper PMC6411743
